PubChem BioAssay AID588382 (National Center for Advancing Translational Sciences (NCATS), 2011)
The whole screen tested about 1,300 compounds, of which about 150 (12%) were called active. Not shown: some 30% with an inconclusive outcome. Calls come from the whole dose curve; as a rule, active = well fitted cell-killing curve with a large enough effect; inconclusive = small, poorly fitted or top-dose-only effect, or effect the other way; inactive = flat fitted curve, though single readings scatter. What follows is part of a selection rich in actives, with near analogues and random picks from the rest.

assay: qHTS of small molecules that selectively kill Giardia lamblia: Hit Validation in HepG2 cytotox; details: cell viability; Potency: HepG2 cytotoxicity; series mostly up to 38.3 µM; activity change, negative = cytotoxicity: at the top concentration;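 note: compound exposure lasted overnight at 37 deg C; nearly all actives have a fitted effect of over 55% in size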;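 for activity change, negative = cytotoxicity: viability measured as cellular ATP by ATPLite luminescence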
Outline: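 HepG2 cells seeded and incubated overnight at 37 deg C, then 23 nL compound added by pintool and incubated overnight at 37 deg C. Viability read as ATP luminescence with ATPLite after 15 min at room temperature.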
% is set by controls: 0 for no effect and ±100 for the full control effect; potency is the fitted concentration of half-maximal effect.

SMILES | activity change, negative = cytotoxicity | Potency
CCCc1nc2c(=O)n(C)c(=O)nc-2n(C)n1 | – | 8.26 µM (active)
CC(OC(=O)c1ccc([N+](=O)[O-])s1)C(=O)NC1CCCCC1C (stereo unspecified) | -1.99% (inactive) | –
NC(=O)c1oc2ccccc2c1NC(=O)c1ccc([N+](=O)[O-])o1 | – | 2.61 µM (active)
Cc1ccc(C(C(=O)NCc2ccco2)N(C(=O)CNC(=O)c2cccs2)c2c(C)cccc2C)cc1 (stereo unspecified) | 2.07% (inactive) | –
O=C(Nc1ccc2[nH]ccc2c1)c1ccccc1 | – | 4.14 µM (active)
Cc1ccc(S(=O)(=O)CC(=O)Nc2ncc([N+](=O)[O-])s2)cc1 | 1.79% (inactive) | –
Cc1[nH]n(S(=O)(=O)Cc2ccccc2)c(=O)c1N=Nc1ccccc1Cl | 10.9% (inactive) | –
O=C(Nc1ccc(Cl)cn1)c1ccccc1[N+](=O)[O-] | -0.045% (inactive) | –
CCc1ccc(-c2nc3c(=O)n(C)c(=O)nc-3n(CC)n2)cc1 | – | 1.85 µM (active)
Cc1ccc(S(=O)(=O)N2[C@@H](c3ccc(Cl)cc3)C(C(=O)O)=CC[C@H]2c2cccc(Cl)c2)cc1 | 4.59% (inactive) | –
CN(C(=O)c1ccc(N2CCCCC2)c([N+](=O)[O-])c1)C1CCS(=O)(=O)C1 (stereo unspecified) | 11.3% (inactive) | –
O=C(Nc1cccc(NC(=O)c2ccccc2Cl)c1)c1ccc([N+](=O)[O-])o1 | – | 2.61 µM (active)
Cc1ccc(N=c2c([N+](=O)[O-])nn(-c3ccccc3)n2O)c(C)c1 | -15.1% (inactive) | –
Cc1cnc(N=Nc2ccccc2)[nH]1 | 9.01% (inactive) | –
O=C(CSc1ccsc1[N+](=O)[O-])NCCc1ccc(Cl)cc1 | 19.5% (inactive) | –
COC(=O)c1ccc(Cn2cc(C(F)(F)F)cc([N+](=O)[O-])c2=O)cc1 | 2.05% (inactive) | –
c1ccc(-c2nc(-c3cnc4ccccc4n3)cs2)cc1 | -21.7% (inactive) | –
Cc1cc(C(=O)COc2cccnc2[N+](=O)[O-])c(C)n1Cc1ccco1 | 10% (inactive) | –
COc1ccc(-n2nc([N+](=O)[O-])c(=NCCc3ccc(OC)c(OC)c3)n2O)cc1 | 19.2% (inactive) | –
COc1cccc(CN=c2c([N+](=O)[O-])nn(-c3ccccc3C)n2O)c1 | 8.23% (inactive) | –
O=C(Nc1nnc(C23CC4CC(CC(C4)C2)C3)s1)c1ccco1 | -19.1% (inactive) | –

SMILES | activity change, negative = cytotoxicity | Potency
COc1ccc(-n2nc([N+](=O)[O-])c(=NCCc3ccccc3)n2O)cc1 | 8.74% (inactive) | –
Cc1ccnc(NC(=O)c2ccc3c(c2)OCO3)c1 | – | 0.585 µM (active)
O=C(Nc1ccc(N2CCCCC2)cc1)c1ccc([N+](=O)[O-])o1 | – | 13.1 µM (active)
Cc1ccc(NC(=O)c2ccc([N+](=O)[O-])o2)cc1S(=O)(=O)N1CCOCC1 | – | 13.1 µM (active)
COc1ccc2c3n([n+]([O-])c2c1)CCN=C3c1cc(Cl)c(N)c(Cl)c1 | 12.3% (inactive) | –
Cc1ccc(S(=O)(=O)N2[C@@H](c3ccc(Cl)cc3)C(C(=O)O)=C[C@H]2CC2CCCC2)cc1 | 1.22% (inactive) | –
CN(C)c1ccc2nsnc2c1[N+](=O)[O-] | 22% (inactive) | –
CCN1/C(=C\c2ccc3ccccc3[n+]2CC)Sc2cc(C)ccc21 | – | 4.65 µM (active)
CC(C)C(=O)N1CCN(c2ccc(NC(=O)c3ccc([N+](=O)[O-])o3)cc2)CC1 | – | 5.85 µM (active)
O=[N+]([O-])c1cccc2nc3ccccc3c(NCCCn3ccnc3[N+](=O)[O-])c12 | – | 0.0736 µM (active)
CCn1ncc([N+](=O)[O-])c1C(=O)Nc1nc2cccc(C)c2s1 | -4.43% (inactive) | –
CC1CCN(c2ccc(-c3ccc(NC(=O)C(F)(F)F)cc3)nn2)CC1 | – | 4.14 µM (active)
O=C(Cc1ccc(-n2c(=O)c3sccc3n(CC(=O)Nc3ccccc3)c2=O)cc1)NCc1ccco1 | 10.6% (inactive) | –
N#CC1C=Cc2c(ccc3ccccc23)N1C(=O)c1ccccc1 (stereo unspecified) | 13.7% (inactive) | –
O=[N+]([O-])c1ccc(/C=C/C2=NN(c3ccccc3)C(c3ccco3)C2)o1 (stereo unspecified) | 0.147% (inactive) | –
O=[N+]([O-])c1nn(-c2ccc3c(c2)OCCO3)n(O)c1=NCCCO | 6.86% (inactive) | –
Cc1[nH]n(C2=NCCS2)c(=O)c1N=Nc1cccc(C(F)(F)F)c1 | – | 4.65 µM (active)
CCCn1c(NC(=O)c2ccc([N+](=O)[O-])o2)nc2ccccc21 | -29.1% (inactive) | –
Cc1cccc(-n2ncc3c(N4CCCC4)ncnc32)c1 | – | 2.07 µM (active)
CC(Oc1cccnc1[N+](=O)[O-])C(=O)Nc1ccc(F)cc1 (stereo unspecified) | 26.8% (inactive) | –
CCc1cccc(N=c2c([N+](=O)[O-])nn(-c3ccc(Cl)cc3)n2O)c1 | 18.4% (inactive) | –

SMILES | activity change, negative = cytotoxicity | Potency
CCCn1c(C)cc(C(=O)COc2ccc(C)nc2[N+](=O)[O-])c1C | 5.25% (inactive) | –
COc1ccc(C(=O)COC(=O)c2ccccc2NS(=O)(=O)c2ccc(O)c([N+](=O)[O-])c2)cc1 | 9.65% (inactive) | –
O=C(Nc1nnc(SCC(=O)N2CCOCC2)s1)c1ccccc1Cl | – | 2.07 µM (active)
CC(NC(=O)COc1cccnc1[N+](=O)[O-])c1ccc(F)cc1 (stereo unspecified) | 20.7% (inactive) | –
Cc1c(Br)c([N+](=O)[O-])nn1C(C)C(=O)Nc1ccc2c(c1)OCO2 (stereo unspecified) | -1.69% (inactive) | –
O=C(COc1cccnc1[N+](=O)[O-])Nc1cc(S(=O)(=O)N2CCCCC2)ccc1Cl | 22% (inactive) | –
Cc1ccc(C(=O)NC(=O)OCCn2c(C)cnc2[N+](=O)[O-])cc1 | -9.61% (inactive) | –
O=[N+]([O-])c1ccc(/C=C/c2ccnc3ccccc23)c([N+](=O)[O-])c1 | 23.8% (inactive) | –
Nc1ccc[n+](CC(=O)c2ccc(F)cc2)c1 | – | 1.65 µM (active)
CN=c1c([N+](=O)[O-])nn(-c2ccc3c(c2)OCCO3)n1O | 19.2% (inactive) | –
CCCC12CN3CC(C)(CN(C1)C3c1ccc([N+](=O)[O-])o1)C2=O (stereo unspecified) | 23.5% (inactive) | –
O=[N+]([O-])c1ccc(N=NN(CCO)CCO)cc1 | 1.05% (inactive) | –
COc1cc2nc(N3CCCCC3)nc(NC3CCN(Cc4ccccc4)CC3)c2cc1OC | – | 2.93 µM (active)
CC(=O)c1c(C)n([O-])c2ccccc2[n+]1=O | 10.7% (inactive) | –
N/C(=N\OC(=O)c1ccc(Cl)cc1[N+](=O)[O-])c1ccccn1 | -18.8% (inactive) | –
Cc1cnc([N+](=O)[O-])n1CCOC(=O)NC(=O)c1ccccc1 | 17.1% (inactive) | –
CC(=O)c1c(COC(=O)c2ccc(F)cc2)nc2ccccc2[n+]1[O-] | 26.6% (inactive) | –
Cc1onc(-c2ccccc2)c1C(=O)N/N=C/c1ccc([N+](=O)[O-])c(O)c1 | 18.6% (inactive) | –
C=CCn1c(C)cc(C(=O)COc2ccc(C)nc2[N+](=O)[O-])c1C | -14% (inactive) | –
